Screening data as filed in PubChem BioAssay.
The list is not random: actives were taken first. Their share in the collection is about 3.2%.
SKN-1 block: blocks SKN-1 activity in C. elegans | C. elegans VP596 Pgst-4::GFP/RFP ratio, acrylamide-induced, 24 h | inhibition, % at 21.8 µM | 360,000 compounds, 0.49% hits | AID 624304;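 active = interference check ratio from 0.5 to 1.5 plus GFP to RFP signal ratio inhibition reaching or exceeding a fixed threshold, cut at about 30% in these data, passing the limit was not always enough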
MEKK2mut PB1 HTS: signal of MEK5 binding to mutant human MEKK2 PB1 domain; bead flow cytometry, Alexa488-MEK5 binding to MEKK2 mutant; percent response, % at 10 µM; 290,000 compounds, 0.35% hits; AID 1530; in the data active = percent response above about 24%, passing the limit was not always enough
NRP1-CendR mod: alters CendR peptide binding to human NRP-1; O14786; 360,000 compounds, 0.85% hits; inhibition, % at 25 µM; FAM-RPARPAR peptide binding to NRP-1, fluorescence polarization; AID 602438;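 active = inhibition or corrected inhibition above about 18%, plus a signal ratio from 0.5 to 1.5, limit read from the data, passing the limit was not always enough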
Target sequence (O14786 whole entry, looked up): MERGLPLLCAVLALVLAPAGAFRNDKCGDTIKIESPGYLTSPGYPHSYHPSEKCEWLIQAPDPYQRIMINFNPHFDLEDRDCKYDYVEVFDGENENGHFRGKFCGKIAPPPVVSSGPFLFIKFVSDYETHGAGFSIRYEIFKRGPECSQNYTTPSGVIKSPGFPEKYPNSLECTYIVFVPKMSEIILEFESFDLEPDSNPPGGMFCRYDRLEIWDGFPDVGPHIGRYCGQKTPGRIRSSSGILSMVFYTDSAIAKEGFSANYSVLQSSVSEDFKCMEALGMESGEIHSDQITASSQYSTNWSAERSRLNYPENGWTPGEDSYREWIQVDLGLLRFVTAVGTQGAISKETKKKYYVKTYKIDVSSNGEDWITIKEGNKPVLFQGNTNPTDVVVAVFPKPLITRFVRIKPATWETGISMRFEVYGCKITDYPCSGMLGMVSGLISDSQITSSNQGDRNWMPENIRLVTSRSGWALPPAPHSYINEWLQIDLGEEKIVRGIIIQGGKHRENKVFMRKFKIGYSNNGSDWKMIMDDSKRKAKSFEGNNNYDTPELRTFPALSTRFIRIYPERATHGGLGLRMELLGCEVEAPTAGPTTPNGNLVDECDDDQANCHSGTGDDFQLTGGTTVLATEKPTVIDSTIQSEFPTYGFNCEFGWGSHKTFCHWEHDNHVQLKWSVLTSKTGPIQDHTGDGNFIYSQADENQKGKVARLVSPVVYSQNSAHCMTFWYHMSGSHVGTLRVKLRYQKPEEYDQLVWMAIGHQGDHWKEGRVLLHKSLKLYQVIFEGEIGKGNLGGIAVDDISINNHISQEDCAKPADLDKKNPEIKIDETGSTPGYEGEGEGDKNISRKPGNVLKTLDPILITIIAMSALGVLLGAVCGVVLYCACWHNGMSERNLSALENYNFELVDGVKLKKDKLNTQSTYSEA
MEKK2 WT-MEK5: raises or lowers MEK5 binding to wildtype human MEKK2 PB1 domain; AID 1531; Q9Y2U5; 290,000 compounds, 1.1% hits; bead flow cytometry, Alexa488-MEK5 binding to MEKK2 WT; actives lie on both sides; binding response (% of control), % at 10 µM; in the data active = binding response below about 67% or above about 130%
MEKK3 PB1 HTS: MEKK3-MEK5 PB1 interaction, increase or decrease. Q99759. bead-based flow cytometry, Alexa488-MEK5 binding to MEKK3; actives lie on both sides; 0 = blocked by unlabeled MEK5, 100 = vehicle. binding response (% of control), % at 10 µM. 290,000 compounds, 1.4% hits;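 active = binding response more than 3 SD above or below the average of its plate-row segment, actives on both sides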;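 also: Alexa488 bead fluorescence after subtracting the streptavidin-only scavenger bead signal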
Active calls of the source: *; / = no result given; [ ] = dose if it differs, or a comment.

SMILES	SKN-1 block	MEKK2mut PB1 HTS	NRP1-CendR mod	MEKK2 WT-MEK5	MEKK3 PB1 HTS
N#C/C(=N\Nc1ccc(Cl)cc1)C(N)=S	39.1*	3.0	3.2	97.0	99.0
O=C1C=C(NCc2ccccc2)C2(CCCCC2)O1	-0.4	1.0	-9.1	103.0	102.0
O=C(CCNC(=O)c1ccccc1)N/N=C/c1ccc([N+](=O)[O-])cc1	12.5	-1.0	-5.8	102.0	104.0
CCOC(=O)Cc1c(-c2cccc(Br)c2)nc2c3ccccc3ccn12	8.6	/	3.9	/	/
COC(=O)c1cccc(NC(=S)NCCC2=CCCCC2)c1	-7.3	2.0	36.1*	102.0	103.0
CC(=O)c1cccc(CN2CCC(C(=O)Nc3ccc(Oc4cccnc4)cc3)CC2)c1	-4.9	10.0	-7.6	121.0	105.0
CCCCc1ncc(CN2CCC(n3nccc3NC(=O)c3ccccc3OC)CC2)[nH]1	8.8	17.0	0.9	115.0	105.0
COCCNC(=O)CC(c1ccccc1)c1ccccc1	35.9*	2.0	9.2	104.0	99.0
NC(=NCCc1ccccc1)NC(=O)c1cc(Cl)ccc1O	8.2	/	1.6	/	/
Cc1ccc(OC(=O)C23CC4CC(CC(C4)C2)C3)c(C)n1	-7.2	-2.0	3.5	95.0	96.0
Cc1ccc(-c2cc(C(=O)NCCCN3CCCC3)c3ccccc3n2)cc1C	-9.8	11.0	4.2	141.0*	103.0
O=C(CCn1c(=O)c2ccccc2n(CC(=O)NCCC2=CCCCC2)c1=O)NCc1ccco1	35.1*	3.0	16.9	99.0	103.0
O=C(OCn1nnc2ccccc2c1=O)c1ccc(O)cc1	7.8	0.0	10.2	103.0	99.0
S=C(Nc1ccccn1)c1ccccn1	39.4*	12.0	-11.4	107.0	106.0
CC1=C(C(=O)N2CCCC(N3CCN(c4ccccc4F)CC3)C2)OCCO1 (stereo not drawn)	4.4	9.0	-0.5	105.0	105.0
COc1ccccc1NC(=O)c1ccccc1Oc1ccccc1	1.3	3.0	26.5*	105.0	100.0
COc1ccc(NC(=O)c2c[nH]n3c(=O)cc(C4CCN(C(=O)OC(C)(C)C)CC4)nc23)cc1Cl	-4.1	-18.0	-8.4	82.0	97.0
CC(C)(C)c1ccc(C(=O)N2CCC2(C)C(=O)Nc2cccc(C#N)c2)cc1 (stereo not drawn)	13.6	/	-4.4	/	/
COc1ccc(-c2coc3cc(OC(C)=O)c(OC)cc3c2=O)cc1	12.8	/	25.2*	/	/
COC(=O)c1ccc(NC(=O)CSc2nncn2-c2ccccn2)cc1	-4.4	-24.0	9.2	-11.0*[inhibitor]	0.0*[inhibitor]
CCc1ccc(Nc2n[n+](-c3ccccc3)c(-c3c(Cl)cccc3Cl)s2)cc1	2.3	9.0	2.2	133.0	105.0
CCCCOC(=O)Nc1ccc(C(N)=O)cc1	18.0	-4.0	9.8	95.0	93.0
COC1=C(N)C(=O)c2nc(C)ccc2C1=O	-11.2	/	30.9*	/	/
Cc1nn(CC(=O)c2ccccc2Cl)c(C)c1[N+](=O)[O-]	3.9	-4.0	-2.0	98.0	104.0
Cc1ccc(C2CN(C)C3(C(=O)Nc4ccccc43)C23COc2ccccc2C3=O)cc1 (stereo not drawn)	-17.8	/	40.3*	/	/
SMILES	SKN-1 block	MEKK2mut PB1 HTS	NRP1-CendR mod	MEKK2 WT-MEK5	MEKK3 PB1 HTS
Cc1ccc(CNC(=O)CS(=O)(=O)CC(=O)O)cc1	13.9	8.0	21.1*	109.0	102.0
Cc1c(S(=O)(=O)N2CCCC(C(=O)O)C2)cnn1C (stereo not drawn)	4.0	-8.0	21.8*	96.0	102.0
COc1ccccc1C1CC(c2ccco2)=NN1S(C)(=O)=O (stereo not drawn)	30.7	17.0	-124.9	29.0*	97.0
O=C(Nc1ccccc1C(=O)O)c1ccc(NC(=O)C2CC2)cc1	7.7	-1.0	3.3	1.0*[inhibitor]	96.0
CC(C)C[C@H]1CN(CCCC[C@@H]2CNC(=O)C(=O)N2CC2CCCCC2)C(=O)C(=O)N1CC1CCCCC1	1.7	/	-3.7	/	/
CCOC(=O)N1C2=NC(C(=O)OC)=C(C(=O)OC)[C@@H]3N(C)c4ccc(OC)cc4[C@]23C[C@H]1C(=O)OC	1.0	1.0	25.3*	102.0	100.0
COCCNC(=O)C1CCCN(C(=O)c2cc(C)n(C(C)(C)C)n2)CC1 (stereo not drawn)	1.2	/	-2.6	/	/
c1ccc(Nc2nc(-c3cccs3)cs2)nc1	71.7*	17.0	-0.2	119.0	118.0
COc1ccc(CCN(C)Cc2ccc(C(=O)Nc3ccccc3)cc2)cc1OC	-13.7	-5.0	0.0	98.0	91.0
CC(C)(C)c1cc[n+](-c2[nH]c(=O)sc2/C=N/NC([S-])=Nc2ccccc2)cc1	-25.3	-3.0	53.7*	84.0	91.0
CC(=O)/C(N)=N/Nc1cccc(Cl)c1	9.8	9.0	-32.1	16.0*	96.0
O=C(Nc1ccc(Cl)cc1)C(c1ccccc1)N(CCO)CCO (stereo not drawn)	36.8*	-4.0	-6.2	95.0	97.0
CCN(CC)c1ccc(NC(=O)CCCOc2cccc(C)c2)cc1	1.7	-10.0	-27.5	90.0	96.0
COc1ccc(OC)c(C2=NS(=O)(=O)N(C)C(C(=O)Nc3ccc(F)cc3F)=C2)c1	3.2	-4.0	7.7	94.0	95.0
C[C@H](NC(=O)c1nc[nH]c1C(=O)N1CCN(C(=O)OC(C)(C)C)CC1)c1ccccc1	17.8	/	18.4	/	/
CC(=O)OC[C@H]1O[C@@H](Oc2cc3ccc(=O)oc3cc2OC(C)=O)[C@H](OC(C)=O)[C@@H](OC(C)=O)[C@@H]1OC(C)=O	13.2	/	-0.5	/	/
CN1/C(=C\C(=O)CSc2nnc(NCc3ccccc3)s2)C(C)(C)c2ccccc21	45.5*	3.0	-25.2	95.0	101.0
CCOC(=O)C1CCCN(Cc2ccc(OC)c(OCc3ccccc3)c2)C1 (stereo not drawn)	4.2	14.0	22.8*	117.0	107.0
CCc1ccc2oc(C(=O)NCC(c3ccc(OC)cc3)N3CCCCC3)c(C)c2c1 (stereo not drawn)	9.3	26.0*	0.6	131.0	104.0
CCOC(=O)N1CCN(C(=O)C[C@@H]2C[C@@]3(C(=O)OCC)CCCC=C3N(Cc3ccccc3)C2=O)CC1	-5.0	/	35.7*	/	/
Cc1ccc(NC(=O)CSCC(=O)Nc2ccccc2C(=O)N2CCCCC2)cc1	45.5*	/	5.8	/	/
C=C1CCC[C@]2(C)C[C@H]3OC(=O)C(CNCCN(C)C)[C@H]3CC12 (stereo partly drawn)	37.1*	16.0	-0.4	125.0	104.0
CCCN1CCN(C(=O)CCCNC(=O)Cn2cnc3sc(C)c(C)c3c2=O)CC1	-7.0	12.0	25.9*	131.0	114.0
Cc1ccc2c(c1)/C(=N/OC(=O)c1ccc(F)cc1)CCS2	-14.2	2.0	4.2	100.0	103.0
COc1ccccc1NC(=O)C(C)OC(=O)C1CCC(C(C)(C)C)CC1 (stereo not drawn)	15.5	/	14.9	/	/
Cc1cc(S(=O)(=O)c2ccc([N+](=O)[O-])cn2)ccc1Br	5.9	/	21.5*	/	/
